Source: PubChem BioAssay (Tox21)
Inconclusive results are not listed. Active and inactive are the calls of the source. Calls come from the whole dose curve; as a rule, active = well fitted curve in the direction sought with a large enough effect in the repeat runs; inconclusive = weak or mixed curves; inactive = no such curve, though single readings can be large; an effect the other way counts as inactive or inconclusive. Where a SMILES comes first, the peptide text is derived from it. [ ]: non-standard residue; d: D form. pGlu = O=C1CC[C@@H](C(=O)O)N1

Key:
[1] = qHTS RealTime-Glo MT Cell Viability Assay in HEK293 cells - 16 hour (AID 1224872); note: top concentration of the series differs between compounds; nearly all actives have a fitted effect of over 50% in size
Method in brief: (§1)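 HEK293 cells seeded with NanoLuc/prosubstrate reagent, rested 5 h at 37 C, then dosed and kept at 37 C up to 40 h. Nonlytic real-time luminescence from viable cells read at 0, 8, 16, 24, 32 and 40 h.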

[2] = qHTS RealTime-Glo MT Cell Viability Assay in HepG2 cells - 8 hour (AID 1224873); note: nearly all actives have a fitted effect of over 55% in size
Method in brief: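 HepG2 cells mixed with RealTime-Glo MT reagents (NanoLuc plus cell-permeant prosubstrate) were seeded at 600 cells/well, incubated 5 h at 37 C/5% CO2, then pinned with compounds in DMSO; nonlytic luminescence tracked viability during 40 h treatment.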

[3] = qHTS RealTime-Glo MT Cell Viability Assay in HEK293 cells - 40 hour (AID 1224874); conditions: RealTime-Glo luminescence; max response: hits give low values; note: nearly all actives have a fitted effect of over 50% in size
Method in brief: (§2)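 Measured as luminescence from the same continuously cultured HEK293 wells at successive time points (0, 8, 16, 24, 32, 40 h) after compound addition. Reagent present from seeding; dosing at 5 h; incubation 37 C.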

[4] = A CellTox Green Cytotoxicity Assay to monitor cytotoxicity in HEK293 cells - 24 hour (AID 1224875); note: series mostly up to about 77 µM; nearly all actives have a fitted effect of over 45% in size
Method in brief: (§3)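 Homogeneous no-lysis format: HEK293 cell suspension mixed with CellTox Green reagent, seeded, incubated 5 h at 37 C/5% CO2, then dosed by pintool with compound in DMSO.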

[5] = A CellTox Green Cytotoxicity Assay to monitor cytotoxicity in HepG2 cells - 16 hour (AID 1224876); note: nearly all actives have a fitted effect of over 45% in size
Method in brief: (§4)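 Fluorescent DNA-binding dye, 600 HepG2 cells/well, 5 h preincubation then compound in DMSO; same plates read at 0–40 h, 37 C.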

[6] = qHTS RealTime-Glo MT Cell Viability Assay in HepG2 cells - 32 hour (AID 1224877); note: nearly all actives have a fitted effect of over 55% in size
Method in brief: (§5)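 HepG2 cells (600/well) were dispensed with RealTime-Glo reagents, incubated 5 h at 37 °C, then treated with compounds in DMSO for up to 40 h. Nonlytic NanoLuc luminescence reflecting viable cells was read at each stated time point.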

[7] = A CellTox Green Cytotoxicity Assay to monitor cytotoxicity in HepG2 cells - 24 hour (AID 1224878); note: nearly all actives have a fitted effect of over 45% in size
Method in brief: as §4

[8] = A CellTox Green Cytotoxicity Assay to monitor cytotoxicity in HepG2 cells - 40 hour (AID 1224879); note: nearly all actives have a fitted effect of over 40% in size
Method in brief: as §4

[9] = A CellTox Green Cytotoxicity Assay to monitor cytotoxicity in HEK293 cells - 32 hour (AID 1224881); note: nearly all actives have a fitted effect of over 40% in size
Method in brief: as §3

[10] = A CellTox Green Cytotoxicity Assay to monitor cytotoxicity in HepG2 cells - 0 hour (AID 1224882); note: nearly all actives have a fitted effect of over 35% in size
Method in brief: as §4

[11] = A CellTox Green Cytotoxicity Assay to monitor cytotoxicity in HepG2 cells - 32 hour (AID 1224883); note: nearly all actives have a fitted effect of over 50% in size
Method in brief: as §4

[12] = A CellTox Green Cytotoxicity Assay to monitor cytotoxicity in HEK293 cells - 8 hour (AID 1224884); note: nearly all actives have a fitted effect of over 35% in size
Method in brief: as §3

[13] = qHTS RealTime-Glo MT Cell Viability Assay in HepG2 cells - 16 hour (AID 1224885); note: nearly all actives have a fitted effect of over 50% in size
Method in brief: as §5

[14] = qHTS RealTime-Glo MT Cell Viability Assay in HEK293 cells - 8 hour (AID 1224887)
Method in brief: as §2

[15] = A CellTox Green Cytotoxicity Assay to monitor cytotoxicity in HEK293 cells - 16 hour (AID 1224888); note: nearly all actives have a fitted effect of over 35% in size
Method in brief: as §3

[16] = qHTS RealTime-Glo MT Cell Viability Assay in HepG2 cells - 0 hour (AID 1224889); note: nearly all actives have a fitted effect of over 50% in size
Method in brief: as §5

[17] = A CellTox Green Cytotoxicity Assay to monitor cytotoxicity in HepG2 cells - 8 hour (AID 1224890); note: nearly all actives have a fitted effect of over 45% in size
Method in brief: as §4

[18] = qHTS assay to identify small molecule antagonists of the estrogen receptor alpha (ER-alpha) signaling pathway using the BG1 cell line in the presence of 0.1 nM 17-beta-estradiol - cell viability counter screen (AID 1259241); note: nearly all actives have a fitted effect of over 40% in size
Method in brief: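 In this screen, hormone-deprived VM7Luc4E2 cells were seeded at 4,000 per well, dosed with compound and 0.1 nM estradiol final, and incubated 22 hr at 37C and 5% CO2; fluorogenic live-cell protease signal reported viability.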

[19] = qHTS RealTime-Glo MT Cell Viability Assay in HEK293 cells - 24 hour (AID 1224886)
Method in brief: as §1

[20] = qHTS RealTime-Glo MT Cell Viability Assay in HEK293 cells - 0 hour (AID 1224880)
Method in brief: as §2
% is set by controls: 0 for no effect and ±100 for the full control effect.

CC(C)C[C@@H](N)C(=O)O
inactive: activity change, negative = cytotoxicity [1] 5.2% [at 15.8 µM] | viability change, negative = cytotoxic [2] 0.12% [at 15.8 µM] | max response [3] 5.97% | activity change [4] -2.57% [at 15.8 µM] | cytotoxicity increase [5] -14.3% [at 15.8 µM] | activity change, negative = cytotoxic [6] 4.67% [at 15.8 µM] | cytotoxicity [7] -14.3% [at 15.8 µM] | cytotoxicity increase [8] 0.791% [at 15.8 µM] | cytotoxicity increase [9] -1.55% [at 15.8 µM] | cytotoxicity [10] -9.4% [at 15.8 µM] | cytotoxicity increase [11] -8.17% [at 15.8 µM] | cytotoxicity increase [12] -0.255% [at 15.8 µM] | activity change, negative = cytotoxic [13] 2.37% [at 15.8 µM] | activity change, negative = cytotoxicity [14] 7.72% [at 15.8 µM] | activity change [15] 1.15% [at 15.8 µM] | activity change, negative = cytotoxicity [16] 0.397% [at 15.8 µM] | cytotoxicity increase [17] -17.7% [at 15.8 µM]

CCCC(C)C(=O)OCC (centres undefined)
inactive: Potency [1] | outcome [2] | max response [3] -2.71% | outcome [4] | outcome [5] | Potency [6] | outcome [7] | Potency [8] | outcome [9] | Potency [10] | Potency [11] | outcome [12] | outcome [13] | Potency [14] | outcome [15] | outcome [17] | outcome [18]

CN1CCC(=C2c3ccccc3CCc3cccnc32)CC1
inactive: Potency [1] | outcome [2] | max response [3] -11% | outcome [4] | outcome [5] | Potency [6] | outcome [7] | Potency [8] | outcome [9] | Potency [10] | outcome [12] | outcome [13] | Potency [19] | Potency [14] | outcome [15] | outcome [17] | outcome [18]

CCNC(=O)[C@@H]1CCCN1C(=O)[C@H](CCCN=C(N)N)NC(=O)[C@H](CC(C)C)NC(=O)CNC(=O)[C@H](Cc1ccc(O)cc1)NC(=O)[C@H](CO)NC(=O)[C@H](Cc1c[nH]c2ccccc12)NC(=O)[C@H](Cc1cnc[nH]1)NC(=O)[C@@H]1CCC(=O)N1 ([pGlu]HWSYGLRP-NHEt)
inactive: Potency [1] | outcome [2] | max response [3] 7.73% | outcome [4] | outcome [5] | Potency [6] | outcome [7] | Potency [8] | outcome [9] | Potency [10] | Potency [11] | outcome [12] | outcome [13] | Potency [19] | Potency [14] | outcome [15] | Potency [16] | outcome [17]

CC(C)(C)C(=O)Oc1ccc(S(=O)(=O)Nc2ccccc2C(=O)NCC(=O)O)cc1
inactive: Potency [1] | outcome [2] | max response [3] 7.92% | outcome [4] | outcome [5] | Potency [6] | outcome [7] | Potency [8] | outcome [9] | Potency [10] | Potency [11] | outcome [12] | outcome [13] | Potency [19] | Potency [14] | outcome [15] | Potency [16] | outcome [17] | outcome [18]

CC(C)C1CCC(O)CC1 (centres undefined)
inactive: Potency [1] | outcome [2] | max response [3] 7.59% | outcome [4] | outcome [5] | outcome [7] | Potency [8] | Potency [20] | outcome [9] | Potency [10] | Potency [11] | outcome [12] | outcome [13] | Potency [19] | Potency [14] | outcome [15] | Potency [16] | outcome [17] | outcome [18]

Cc1ccc(C(=O)c2ccccc2)cc1
inactive: Potency [1] | outcome [2] | max response [3] -1.28% | outcome [4] | outcome [5] | outcome [7] | Potency [8] | Potency [20] | outcome [9] | Potency [10] | Potency [11] | outcome [12] | outcome [13] | Potency [14] | outcome [15] | Potency [16] | outcome [17] | outcome [18]

[Ca+2]
inactive: Potency [1] | outcome [2] | max response [3] 5.91% | outcome [4] | outcome [5] | outcome [7] | Potency [8] | Potency [20] | outcome [9] | Potency [10] | Potency [11] | outcome [12] | outcome [13] | Potency [19] | Potency [14] | outcome [15] | Potency [16] | outcome [17] | outcome [18]

CCCCCCCCCCCCCCCCCCO
inactive: Potency [1] | outcome [2] | max response [3] -1.19% | outcome [4] | outcome [5] | outcome [7] | Potency [8] | Potency [20] | outcome [9] | Potency [10] | Potency [11] | outcome [12] | outcome [13] | Potency [14] | outcome [15] | Potency [16] | outcome [17] | outcome [18]

Cc1onc(-c2c(Cl)cccc2Cl)c1C(=O)Cl
inactive: Potency [1] | outcome [2] | max response [3] 2.75% | outcome [4] | outcome [5] | outcome [7] | Potency [8] | Potency [20] | outcome [9] | Potency [10] | outcome [12] | outcome [13] | Potency [19] | Potency [14] | outcome [15] | Potency [16] | outcome [17] | outcome [18]

NC(=O)N[C@@H](CCC(=O)O)C(=O)O
inactive: Potency [1] | outcome [2] | max response [3] 5.25% | outcome [4] | outcome [5] | Potency [6] | Potency [8] | Potency [20] | outcome [9] | outcome [12] | outcome [13] | Potency [19] | Potency [14] | outcome [15] | Potency [16] | outcome [17]

Nc1ccn([C@@H]2O[C@H](CO)[C@@H](O)C2O)c(=O)n1 (some centres undefined)
inactive: Potency [1] | outcome [2] | max response [3] 6.25% | outcome [4] | outcome [5] | Potency [6] | outcome [7] | Potency [8] | outcome [9] | Potency [10] | outcome [13] | Potency [19] | Potency [14] | outcome [15] | Potency [16] | outcome [17] | outcome [18]

CC(=O)c1ccccc1[N+](=O)[O-]
inactive: Potency [1] | outcome [2] | max response [3] 21.1% | outcome [4] | outcome [5] | Potency [6] | outcome [7] | Potency [8] | Potency [10] | Potency [11] | outcome [12] | outcome [13] | Potency [19] | Potency [14] | outcome [15] | Potency [16] | outcome [17] | outcome [18]

CC/C=C\CCOC(C)OCC (centres undefined)
inactive: Potency [1] | outcome [2] | max response [3] 3.36% | outcome [4] | outcome [5] | outcome [7] | Potency [8] | Potency [20] | outcome [9] | Potency [10] | outcome [12] | outcome [13] | Potency [19] | Potency [14] | outcome [15] | Potency [16] | outcome [17] | outcome [18]
